PubChem BioAssay AID602208 (Johns Hopkins Ion Channel Center, 2012)
Measured potencies and affinities stand elsewhere. Calls of active or inactive are those of the source.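 How the source made its calls: active means average duplicate choline uptake below buffer control mean minus 3 SD, with a fitted dose curve; inactive means the rest.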

The compounds below were run against High affinity choline transporter 1 (Homo sapiens) (UniProt Q9GZV3) (assay: human choline transporter radiolabel uptake blockers – cell-based, 3H-choline uptake, CHT LV-AA trafficking mutant, CRC, dose response (AID 602208)). Settings: HEK293 CHT LV-AA cells.
Chain of High affinity choline transporter 1 (Homo sapiens) (Q9GZV3 whole entry, looked up): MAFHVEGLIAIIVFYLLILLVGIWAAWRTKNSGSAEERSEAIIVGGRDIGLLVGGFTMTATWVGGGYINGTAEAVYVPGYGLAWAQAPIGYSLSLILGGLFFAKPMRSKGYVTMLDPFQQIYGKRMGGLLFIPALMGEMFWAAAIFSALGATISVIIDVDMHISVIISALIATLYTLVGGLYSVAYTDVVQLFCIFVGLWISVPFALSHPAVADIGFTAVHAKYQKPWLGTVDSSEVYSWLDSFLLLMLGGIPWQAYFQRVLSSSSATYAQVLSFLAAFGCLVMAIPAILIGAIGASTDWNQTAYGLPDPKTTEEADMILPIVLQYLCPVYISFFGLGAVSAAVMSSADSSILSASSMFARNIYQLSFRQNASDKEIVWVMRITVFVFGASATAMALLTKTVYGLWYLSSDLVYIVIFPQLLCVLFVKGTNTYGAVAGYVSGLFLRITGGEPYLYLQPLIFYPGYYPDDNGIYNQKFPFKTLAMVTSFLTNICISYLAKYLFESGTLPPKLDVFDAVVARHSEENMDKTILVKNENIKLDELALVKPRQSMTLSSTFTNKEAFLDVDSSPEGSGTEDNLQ

outcome, inactive:
CCc1cccc(CC)c1NC(=O)c1cccc(S(=O)(=O)N2CCN(C)CC2)c1, CCN(CC)S(=O)(=O)c1cc(C(=O)Nc2nncs2)c(Cl)cc1Cl, Cc1cc(NS(=O)(=O)c2ccc(NC(=O)C(C)Oc3cccc(C)c3C)cc2)nc(C)n1 (configuration not stated), COc1cc(NS(=O)(=O)c2ccc(NC(=O)c3ccc(Cl)cc3Cl)cc2)ncn1, Cc1cc(C)c(C(=O)Nc2ccc(S(=O)(=O)Nc3ccccn3)cc2)c(C)c1, Cc1cc(NS(=O)(=O)c2ccc(NC(=O)c3ccc(Cl)cc3Cl)cc2)no1, CC1CCCCC1NC(=O)c1cccc(S(=O)(=O)N2CCN(C)CC2)c1 (configuration not stated)
